Source: ChEMBL document CHEMBL3433997, “St. Jude Leishmania screening dataset” (2016)

Legend:
Type in all cases: functional
[1] = biological target: Solute carrier family 2, facilitated glucose transporter member 1 (Homo sapiens) (UniProt P11166); test: ST_JUDE_LEISH: Cytotoxicity at 2uM final concentration against transgenic Leishmania Mexicana promastigotes LmGLUT1 that are glucose transport deficient and complemented with the human glucose transporter GLUT1. Activity is measured by DNA content using SYBR green in vitro
Sequence of Solute carrier family 2, facilitated glucose transporter member 1 (Homo sapiens) (P11166 whole entry): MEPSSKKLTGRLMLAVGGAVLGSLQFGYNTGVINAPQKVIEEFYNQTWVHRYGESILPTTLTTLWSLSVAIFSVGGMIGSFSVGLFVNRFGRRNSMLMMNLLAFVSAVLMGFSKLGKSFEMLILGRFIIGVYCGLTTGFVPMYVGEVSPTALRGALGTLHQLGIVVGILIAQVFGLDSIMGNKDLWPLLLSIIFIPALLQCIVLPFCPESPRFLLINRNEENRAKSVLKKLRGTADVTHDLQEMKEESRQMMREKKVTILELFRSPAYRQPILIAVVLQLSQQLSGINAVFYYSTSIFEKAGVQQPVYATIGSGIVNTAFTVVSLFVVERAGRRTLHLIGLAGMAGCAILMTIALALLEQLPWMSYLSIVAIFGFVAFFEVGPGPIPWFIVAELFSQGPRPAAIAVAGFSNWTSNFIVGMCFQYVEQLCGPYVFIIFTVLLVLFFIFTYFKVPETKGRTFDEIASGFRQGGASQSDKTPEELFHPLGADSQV

[2] = biological target: Hexose transporter 1 (Plasmodium falciparum) (UniProt O97467); test: ST_JUDE_LEISH: Cytotoxicity at 2uM final concentration against transgenic Leishmania Mexicana promastigotes LmPfHT that are glucose transport deficient and complemented with the Plasmodium falciparum hexose transporter. Activity is measured by DNA content using SYBR green in vitro
[3] = biological target: Glucose transporter (Leishmania mexicana) (UniProt O61059); test: ST_JUDE_LEISH: Cytotoxicity at 2uM final concentration against transgenic Leishmania Mexicana promastigotes LmGT2 that are glucose transport deficient and complemented with the L. Mexicana glucose transporter 2. Activity is measured by DNA content using SYBR green in vitro

Compound `CN(C)C(=O)CN1CCN(c2ncnc(N3CCc4c([nH]c5ccccc45)[C@@H]3c3ccc4c(c3)CCO4)n2)CC1` has an inhibition [1] of 4.28%, an inhibition [2] of 1.61% and an inhibition [3] of -0.47%.

With `COc1ccccc1NC(=O)Nc1cccc(-c2cccc(-c3nc4cccc(C)c4[nH]3)c2)c1` the inhibition [1] was -1.43%, the inhibition [2] was 0.52% and the inhibition [3] was -1.31%.

In the case of `CN(C)CCOc1ccc(-c2cc(-c3ccnc(N)n3)c(-c3ccc(Cl)c(O)c3)o2)cc1`, the inhibition [1] was 1.34%, the inhibition [2] was 1.5% and the inhibition [3] was 2.71%.

In the case of `Fc1ccc2[nH]ccc(=NN=Cc3ccccc3Cl)c2c1`, the inhibition [1] was -0.64%, the inhibition [2] was 0.73% and the inhibition [3] was 1.87%.

Work on `Cn1cnc(CCNC(=O)c2ccc(-c3cccc(-c4nc5ccccc5[nH]4)c3)cc2)c1` yielded an inhibition [1] of 0.8%, an inhibition [2] of 0.81% and an inhibition [3] of -1.62%.

With `CCN(CC)CCN(Cc1ccc(-c2ccc(C(F)(F)F)cc2)cc1)C(=O)Cn1c(CCc2cccc(F)c2F)cc(=O)c2c1CCCC2` the inhibition [1] was 11.6%, the inhibition [2] was 12.3% and the inhibition [3] was 9.85%.

`CC[C@H](NC(=O)c1c(CC2CCN(CC(C)=O)CC2)c(-c2ccccc2)nc2ccccc12)c1ccccc1` showed an inhibition [1] of 2.8%, an inhibition [2] of 3.28% and an inhibition [3] of 0.03%.

For `CC1(C)NC(N)=NC(=N)N1OCCCCOc1ccccc1`, the inhibition [1] was -2.95%, the inhibition [2] was 0.84% and the inhibition [3] was -0.45%.

For `CC(C)(CN)c1nc(-c2ccc(Cl)c(O)c2)c(-c2ccnc(N)n2)[nH]1`, the inhibition [1] was -0.87%, the inhibition [2] was -0.81% and the inhibition [3] was -1.58%.

`O=C(Nc1ccc(-c2nc3ccc(NC(=O)c4ccc(Br)cc4)cc3[nH]2)cc1)c1ccc(Br)cc1` was tested, and the inhibition [1] was -0.81%, the inhibition [2] was -0.68% and the inhibition [3] was -2.77%.

`CC1(C)CC(NCCCCCCCOc2ccc(OCc3ccccc3)cc2)CC(C)(C)N1` gave an inhibition [1] of 103%, an inhibition [2] of 102% and an inhibition [3] of 55.4%.

In the case of `Cc1c(Cn2ncc(N3CC(C)NC(C)C3)c(Cl)c2=O)cccc1NC(=O)Nc1ccc(-c2ccccc2)cc1` (stereo unspecified), the inhibition [1] was 4.08%, the inhibition [2] was 3.21% and the inhibition [3] was 5.17%.
